# Measurements: ChEMBL document CHEMBL1961873, “Compounds: GSK PKIS; Assays: Nanosyn kinase panel” (2012)
# Assays:
# [1] = molecular target: Serine/threonine-protein kinase 26 (Homo sapiens) (UniProt Q9P289); settings: at 1 µM;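 also: mean inhibition of MST4 kinase activity, reported from the GSK PKIS inhibitor-set screening panel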
# [2] = molecular target: Serine/threonine-protein kinase PAK 1 (Homo sapiens) (UniProt Q13153); settings: at 0.1 µM
# [3] = molecular target: Serine/threonine-protein kinase PAK 1 (Homo sapiens) (UniProt Q13153); settings: at 1 µM
# [4] = molecular target: Serine/threonine-protein kinase PAK 2 (Homo sapiens) (UniProt Q13177); settings: at 0.1 µM
# Serine/threonine-protein kinase PAK 2 (Homo sapiens), sequence (Q13177 whole entry): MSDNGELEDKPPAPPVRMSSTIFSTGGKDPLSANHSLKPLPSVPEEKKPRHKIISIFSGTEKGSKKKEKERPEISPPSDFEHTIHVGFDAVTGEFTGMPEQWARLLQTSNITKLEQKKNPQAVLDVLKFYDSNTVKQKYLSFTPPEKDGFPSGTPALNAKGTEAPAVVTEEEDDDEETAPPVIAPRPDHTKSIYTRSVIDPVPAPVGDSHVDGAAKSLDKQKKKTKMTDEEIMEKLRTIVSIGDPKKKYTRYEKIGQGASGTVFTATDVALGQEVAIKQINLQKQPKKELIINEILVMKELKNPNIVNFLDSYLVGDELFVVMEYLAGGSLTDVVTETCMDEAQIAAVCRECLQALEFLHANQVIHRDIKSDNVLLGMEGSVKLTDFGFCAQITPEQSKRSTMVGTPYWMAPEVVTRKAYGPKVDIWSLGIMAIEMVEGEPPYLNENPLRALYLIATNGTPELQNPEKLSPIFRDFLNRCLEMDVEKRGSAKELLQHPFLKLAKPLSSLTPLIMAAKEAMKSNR
# [5] = molecular target: Serine/threonine-protein kinase PAK 2 (Homo sapiens) (UniProt Q13177); settings: at 1 µM
# [6] = molecular target: Serine/threonine-protein kinase PAK 3 (Homo sapiens) (UniProt O75914); settings: at 0.1 µM
# Serine/threonine-protein kinase PAK 3 (Homo sapiens), sequence (O75914 whole entry, looked up): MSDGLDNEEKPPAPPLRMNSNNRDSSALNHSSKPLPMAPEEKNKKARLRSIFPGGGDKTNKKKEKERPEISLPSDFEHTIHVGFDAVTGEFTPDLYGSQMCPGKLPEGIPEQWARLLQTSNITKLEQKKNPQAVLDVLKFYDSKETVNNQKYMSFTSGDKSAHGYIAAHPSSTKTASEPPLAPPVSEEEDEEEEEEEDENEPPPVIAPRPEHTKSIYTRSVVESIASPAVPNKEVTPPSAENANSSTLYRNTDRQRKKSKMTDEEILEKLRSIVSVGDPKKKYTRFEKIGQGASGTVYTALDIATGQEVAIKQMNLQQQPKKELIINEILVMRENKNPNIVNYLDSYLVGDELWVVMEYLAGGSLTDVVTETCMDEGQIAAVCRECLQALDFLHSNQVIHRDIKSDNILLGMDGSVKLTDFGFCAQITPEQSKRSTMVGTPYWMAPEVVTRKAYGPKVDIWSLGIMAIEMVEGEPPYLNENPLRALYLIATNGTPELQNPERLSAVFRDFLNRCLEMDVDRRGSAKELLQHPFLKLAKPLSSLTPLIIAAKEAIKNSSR
# [7] = molecular target: Serine/threonine-protein kinase PAK 3 (Homo sapiens) (UniProt O75914); settings: at 1 µM
# [8] = molecular target: Serine/threonine-protein kinase PAK 5 (Homo sapiens) (UniProt Q9P286); settings: at 0.1 µM
# Serine/threonine-protein kinase PAK 5 (Homo sapiens), sequence (Q9P286 whole entry, looked up): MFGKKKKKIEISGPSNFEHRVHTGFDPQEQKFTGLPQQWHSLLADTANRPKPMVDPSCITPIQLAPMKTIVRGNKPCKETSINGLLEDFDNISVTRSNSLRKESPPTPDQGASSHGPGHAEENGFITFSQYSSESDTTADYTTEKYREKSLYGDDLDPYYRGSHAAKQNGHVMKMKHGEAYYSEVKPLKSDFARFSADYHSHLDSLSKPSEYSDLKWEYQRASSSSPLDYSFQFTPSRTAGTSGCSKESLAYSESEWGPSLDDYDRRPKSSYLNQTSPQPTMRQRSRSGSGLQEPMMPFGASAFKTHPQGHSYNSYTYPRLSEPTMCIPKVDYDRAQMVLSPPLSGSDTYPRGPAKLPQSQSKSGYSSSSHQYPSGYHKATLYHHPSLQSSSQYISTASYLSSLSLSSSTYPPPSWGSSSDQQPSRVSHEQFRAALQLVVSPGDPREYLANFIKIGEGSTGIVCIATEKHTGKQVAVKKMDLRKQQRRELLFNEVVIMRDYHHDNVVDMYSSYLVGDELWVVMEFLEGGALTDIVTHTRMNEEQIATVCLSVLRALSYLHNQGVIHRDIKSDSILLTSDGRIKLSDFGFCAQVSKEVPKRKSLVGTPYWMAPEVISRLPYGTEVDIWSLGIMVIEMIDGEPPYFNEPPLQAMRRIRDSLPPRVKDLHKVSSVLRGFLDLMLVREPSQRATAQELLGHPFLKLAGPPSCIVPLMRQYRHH
# [9] = molecular target: Serine/threonine-protein kinase PAK 5 (Homo sapiens) (UniProt Q9P286); settings: at 1 µM
# [10] = molecular target: Serine/threonine-protein kinase PAK 6 (Homo sapiens) (UniProt Q9NQU5); settings: at 0.1 µM
# Serine/threonine-protein kinase PAK 6 (Homo sapiens), sequence (Q9NQU5 whole entry, looked up): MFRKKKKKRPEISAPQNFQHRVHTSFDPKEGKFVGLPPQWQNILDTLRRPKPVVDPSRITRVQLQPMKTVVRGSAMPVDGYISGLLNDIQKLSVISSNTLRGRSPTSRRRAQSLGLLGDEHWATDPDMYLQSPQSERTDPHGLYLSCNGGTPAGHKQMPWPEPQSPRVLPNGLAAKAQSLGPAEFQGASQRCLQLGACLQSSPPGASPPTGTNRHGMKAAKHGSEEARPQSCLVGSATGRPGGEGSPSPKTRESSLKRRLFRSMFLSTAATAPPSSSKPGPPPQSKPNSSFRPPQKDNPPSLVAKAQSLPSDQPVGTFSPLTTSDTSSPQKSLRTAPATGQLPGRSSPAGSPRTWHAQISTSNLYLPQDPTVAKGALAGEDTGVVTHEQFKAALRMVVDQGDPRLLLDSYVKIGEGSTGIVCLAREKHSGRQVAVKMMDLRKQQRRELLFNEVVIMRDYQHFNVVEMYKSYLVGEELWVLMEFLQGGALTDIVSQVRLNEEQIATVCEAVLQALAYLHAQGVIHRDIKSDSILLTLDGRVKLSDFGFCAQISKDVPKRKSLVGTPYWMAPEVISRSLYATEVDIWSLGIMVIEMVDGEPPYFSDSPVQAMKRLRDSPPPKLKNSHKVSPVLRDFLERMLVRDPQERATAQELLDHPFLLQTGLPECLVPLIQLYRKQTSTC
# [11] = molecular target: Serine/threonine-protein kinase PAK 6 (Homo sapiens) (UniProt Q9NQU5); settings: at 1 µM
# [12] = tested on: Tyrosine-protein kinase ABL1 (Homo sapiens), P00519 [E255K]; settings: at 0.1 µM
# [13] = tested on: Tyrosine-protein kinase ABL1 (Homo sapiens), P00519 [E255K]; settings: at 1 µM
# [14] = tested on: Tyrosine-protein kinase ABL1 (Homo sapiens), P00519 [H396P]; settings: at 0.1 µM
# [15] = tested on: Tyrosine-protein kinase ABL1 (Homo sapiens), P00519 [H396P]; settings: at 1 µM
# [16] = tested on: Tyrosine-protein kinase ABL1 (Homo sapiens), P00519 [M351T]; settings: at 0.1 µM
# [17] = tested on: Tyrosine-protein kinase ABL1 (Homo sapiens), P00519 [M351T]; settings: at 1 µM
# [18] = tested on: Tyrosine-protein kinase ABL1 (Homo sapiens), P00519 [Q252H]; settings: at 0.1 µM
# [19] = tested on: Tyrosine-protein kinase ABL1 (Homo sapiens), P00519 [Q252H]; settings: at 1 µM
# [20] = tested on: Tyrosine-protein kinase ABL1 (Homo sapiens), P00519 [T315I]; settings: at 0.1 µM
# Serine/threonine-protein kinase 26 (Homo sapiens), sequence (Q9P289 2-416 limits assumed): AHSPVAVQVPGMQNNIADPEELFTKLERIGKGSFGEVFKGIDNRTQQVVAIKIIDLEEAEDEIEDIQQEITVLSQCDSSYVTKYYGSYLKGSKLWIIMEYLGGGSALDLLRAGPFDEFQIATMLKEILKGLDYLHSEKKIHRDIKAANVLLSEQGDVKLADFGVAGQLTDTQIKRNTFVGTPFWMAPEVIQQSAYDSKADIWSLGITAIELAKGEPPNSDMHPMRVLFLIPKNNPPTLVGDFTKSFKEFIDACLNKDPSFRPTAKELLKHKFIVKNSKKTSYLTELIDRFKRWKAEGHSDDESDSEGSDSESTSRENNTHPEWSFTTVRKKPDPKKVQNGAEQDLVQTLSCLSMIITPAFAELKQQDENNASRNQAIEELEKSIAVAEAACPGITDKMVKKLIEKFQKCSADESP
# Serine/threonine-protein kinase PAK 1 (Homo sapiens), sequence (Q13153 whole entry): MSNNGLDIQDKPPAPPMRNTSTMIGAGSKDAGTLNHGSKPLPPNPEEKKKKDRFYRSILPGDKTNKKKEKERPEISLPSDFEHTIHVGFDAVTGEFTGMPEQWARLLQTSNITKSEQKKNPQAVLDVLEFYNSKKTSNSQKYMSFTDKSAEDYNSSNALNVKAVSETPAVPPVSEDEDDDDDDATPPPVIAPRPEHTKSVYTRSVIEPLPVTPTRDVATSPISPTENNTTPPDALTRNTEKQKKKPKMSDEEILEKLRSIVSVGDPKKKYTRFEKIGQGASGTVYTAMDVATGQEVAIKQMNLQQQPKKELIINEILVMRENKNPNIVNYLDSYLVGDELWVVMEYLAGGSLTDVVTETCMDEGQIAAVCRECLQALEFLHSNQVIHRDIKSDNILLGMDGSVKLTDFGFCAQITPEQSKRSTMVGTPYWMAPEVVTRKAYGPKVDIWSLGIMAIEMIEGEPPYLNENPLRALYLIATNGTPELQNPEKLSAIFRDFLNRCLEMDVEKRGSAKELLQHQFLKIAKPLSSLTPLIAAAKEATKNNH
SMILES,inhibition [1] [%],inhibition [2] [%],inhibition [3] [%],inhibition [4] [%],inhibition [5] [%],inhibition [6] [%],inhibition [7] [%],inhibition [8] [%],inhibition [9] [%],inhibition [10] [%],inhibition [11] [%],inhibition [12] [%],inhibition [13] [%],inhibition [14] [%],inhibition [15] [%],inhibition [16] [%],inhibition [17] [%],inhibition [18] [%],inhibition [19] [%],inhibition [20] [%]
CCOc1nccc2c1nc(-c1nonc1N)n2CC,-0.82,5.11,2.07,0.86,1.74,3.24,4.4,7.54,6.11,5.85,12.4,1.66,3.45,1.16,6.55,1.78,5.68,2.67,6.45,1.75
COc1ccc(-c2nn3ncccc3c2-c2ccnc(Nc3cccc(C(F)(F)F)c3)n2)cc1,-0.52,6.36,5.19,0.91,-0.8,3.37,3.1,1.8,1.57,-2.15,-2.65,1.06,3.04,3.97,7.02,2.28,27,2.67,17.5,2.45
CC(C)c1ccc(Nc2nccc(-c3cnn4ncccc34)n2)cc1,2.8,2.05,3.55,1.06,0.9,1.95,2.33,-3.7,2.48,-6.25,2.84,1.9,4.45,3.09,8.88,1.81,10.2,2.85,11.6,2.34
CN(C)C(=O)O[C@H]1CN[C@H](C#Cc2cc3ncnc(Nc4ccc(OCc5cccc(F)c5)c(Cl)c4)c3s2)C1,-0.62,4.28,2.22,1.72,-0.31,2.53,4.3,4.8,1.82,9.3,7.18,2,3.31,2.06,-0.36,0.95,0.49,4.6,3.58,2.75
NS(=O)(=O)c1cccc(Nc2cc(-c3ccc(F)cc3)n[nH]2)c1,0.86,3.94,8.53,1.36,1.54,3.88,4.82,10.3,11.7,2.82,13,1.07,8.03,5.72,15.4,2.42,19.8,4.73,18.2,1.49
C[C@@H](Oc1cc(-n2cnc3ccc(OC[C@@H](O)CO)cc32)sc1C(N)=O)c1ccccc1Cl,1.05,-2.19,1.45,-2.74,-0.42,-2.28,-0.49,-7.17,-4.24,-7.41,-6.36,0.24,5.92,0,9.51,1.32,8.84,-1.76,8.32,-0.17
Cc1cc(O)cc(C)c1/C=C/c1cncc(C(=O)N(C)C)c1,1.13,2.77,6.81,1.73,0.38,-0.76,2.83,3.14,6.26,7.18,-3.14,2.42,5.44,4.36,8.17,3.42,7.17,4.29,8.87,2.58
NS(=O)(=O)c1ccc(-c2cc3ccncc3cc2OCc2ccccc2)cc1,0.38,5.31,6.13,1.08,0.46,3.48,4.21,1.12,-3.7,,4.76,2.82,3.92,4.66,6.67,3.16,4.42,4.84,4.61,1.65
Nc1nccc(-c2c(-c3ccc(F)cc3)nn3cc(C(F)(F)F)ccc23)n1,0.4,0.65,2.14,-2.44,-1.84,-0.02,-0.21,,-2.91,3.48,5.02,-2.06,-1.18,0.65,-0.33,1.15,1.14,1.06,0.27,0.42
O=C(Nc1ccc(Oc2ccc3[nH]c(NC(=O)c4ccco4)nc3c2)cc1)Nc1cc(C(F)(F)F)ccc1F,0.33,-2.95,-0.15,0.17,0.57,-0.21,0.34,6.4,6.36,2.79,6.45,15.2,67.1,60.1,92,72.4,93.2,68.6,91.6,76.3
Cc1ccc2c(-c3ccnc(Nc4cccc(C(F)(F)F)c4)n3)c(-c3ccccc3)nn2n1,13.3,9.96,8.06,1.38,1.7,5.11,5.68,-4.38,-7,,-8.69,3.52,19.7,11.3,44.8,24.1,68.2,24.2,69.1,6.16
O=S(=O)(CCOCc1ccc(-c2ccc3ncnc(Nc4ccc(OCc5cccc(F)c5)c(Cl)c4)c3c2)o1)c1ccccc1,0.25,4.98,5.84,-0.35,0.7,0.57,2.12,0.21,-1.3,,-7.47,0.44,-0.12,0.4,2.46,1.57,0.99,3.02,3.04,-0.12
CS(=O)(=O)CCNCc1nc(-c2ccc3ncnc(Nc4ccc(OCc5cccc(C(F)(F)F)c5)cc4)c3c2)cs1,1.5,1.25,3.12,-0.05,-0.1,2.76,5.04,2.81,1.26,,-5.71,0.56,1.8,2.03,2.31,1.36,1.22,1.8,1.75,0.33
COc1cc(/C=N/Nc2ncnc3c2cnn3C(C)C)ccc1O,3.49,3.62,2.53,-0.56,-0.45,-3.86,1.26,,4.69,-0.32,,21.7,71,34.7,80.7,34.7,80.5,35.4,81.6,9.92
Cc1ccc2c(c1)/C(=N/Nc1ccc(S(N)(=O)=O)cc1)C(=O)N2,17.1,-1.7,5.13,0.16,-0.31,0.21,-1.09,-8.51,,-4.78,-8.53,0.74,3.57,-0.31,5.97,0.64,8.33,1.64,7.52,1.43
Cc1cc(-c2ccccn2)cc(C)c1/C=C/c1cncc(-c2nn[nH]n2)c1,5.19,6.38,6.81,1.95,2.95,4.9,5.22,1.64,0.08,,-5.17,-0.88,3.22,3.18,8.77,0.81,5.63,3.34,9.01,0.21
CS(=O)(=O)Nc1cccc(-c2ccc3c(NC(=O)C4CC4)n[nH]c3c2)c1,1.22,2.69,3.3,0.99,0.37,0.48,1.23,,,-7.16,-4.78,1.67,7,2.46,16.8,3.14,16,0.49,7.01,3.71
C[C@@H](Oc1cc(-n2cnc3ccc(OCC4CCN(C)CC4)cc32)sc1C(N)=O)c1ccccc1C(F)(F)F,,-2.64,0.44,-1.54,-2.14,-1.81,0.3,-2.43,-1.92,1.47,-0.65,-1.19,0.71,-1.32,1.14,0.4,2.58,-0.85,1.8,0.36
Cc1ccc(NC(=O)CC2CC2)cc1-c1ccc(C(=O)NCC2CC2)cc1,0.9,5.24,4.74,1.76,1.56,3.33,4.25,6.64,5.74,,1.56,4.24,5.26,6.77,3.96,4.32,3.09,6.39,4.54,2.14
CCn1c(-c2nonc2N)nc2ccc(F)cc21,3.36,12,11.2,3.1,3.8,7.78,6.52,-1.6,,2.06,0.67,2.57,4.59,4.55,4.61,2.2,2.4,4.86,3.17,3.34
COC(=O)c1ccc2c(c1)C(=Cc1cc(Br)c(O)c(Br)c1)C(=O)N2,15.1,8.19,10.1,1.7,1.99,4.21,5.43,7.06,10.8,,-6.8,2.18,13.1,4.03,14.9,0.64,12.9,2.75,15.8,1.82
COc1cc2ncnc(Nc3ccc4c(cnn4Cc4ccccc4)c3)c2cc1OC,-2.02,4.26,6.92,1.54,2.6,2.02,3.19,1.77,2.16,,-6,2.21,2.28,2.93,6.16,0.94,3.26,2.63,7.1,2.91
CCn1c(-c2nonc2N)nc2c(C#CC(C)(C)O)nc(OCCNC)cc21,-1.03,8.56,5.49,1.23,2.27,3.16,5.05,3.8,12.5,,1.16,2.13,2.96,3.72,4.85,1.62,3.61,3.81,4.6,1.77
Nc1ccc(C#Cc2cncnc2Nc2ccc(OCc3cccc(F)c3)c(Cl)c2)cc1,-2.17,0.57,1.46,0.83,0.22,3.57,2.79,0.61,2.79,-4.23,-1.86,2.88,3.39,2.21,2.72,-1.21,0.91,2.9,2.24,1.6
Oc1cccc(-c2nc(-c3ccccc3)[nH]c2-c2ccncc2)c1,4.67,6.65,6.51,2.18,1.52,3.47,3.48,11.4,15.7,,2.02,6.54,26.7,9.87,36.6,8.39,31.3,7.9,27,3.52
COc1cccc(-n2nc(C)c3c(N/N=C(\C)c4ccncc4)ncnc32)c1,1.92,-1.07,5.57,-1.35,-0.3,0.46,2.49,-0.74,-1.22,,-5.25,1.05,1.53,0.51,4.07,-0.39,4.06,0.65,3.19,-2.26
CN(C)C(=O)O[C@@H]1CN[C@@H](C#Cc2cc3ncnc(Nc4ccc(OCc5cccc(F)c5)c(Cl)c4)c3s2)C1,0.17,1.48,2.04,0.43,-0.42,0.58,-0.38,-5.8,,2.87,-6.9,-0.68,2.16,-0.68,-1.23,-1.17,0.01,2.52,2.17,-0.5
COC(=O)c1cncc(/C=C/c2c(C)cc(O)cc2C)c1,-1.43,4.61,0.91,2.48,0.99,4.48,4.33,9.23,2.77,1.5,7.57,6.85,38,13.3,60,15.9,66.3,15.9,64.1,4.16
